In PubChem BioAssay AID489037 (National Center for Advancing Translational Sciences (NCATS), 2010):
Several values for one entry are separate records, joined by “and”; a condition that tells them apart may be missing. Identical values can stand only once. Results filed as inconclusive are left out. Some structures have more than one record in an assay (separate samples or runs), and their calls can disagree. Activity calls are given as the source filed them. Calls follow the shape of the dose curve; as a rule, active = well fitted inhibition curve with a large enough effect; inconclusive = small, poorly fitted or top-dose-only effect, or effect the other way; inactive = no such curve, though single readings can be large or run the other way.

Each compound was assayed against Nuclear receptor ROR-gamma (Mus musculus) (UniProt P51450) (assay: Secondary confirmation assay for inhibitors of ROR gamma transcriptional activity). Settings: Drosophila S2 Gal4-RORgamma UAS-luciferase reporter, 20 h; series mostly up to 92.2 µM; activity change, negative = inhibition: at the top concentration.
Nuclear receptor ROR-gamma (Mus musculus), sequence (P51450 whole entry, looked up, the tested form may be a part): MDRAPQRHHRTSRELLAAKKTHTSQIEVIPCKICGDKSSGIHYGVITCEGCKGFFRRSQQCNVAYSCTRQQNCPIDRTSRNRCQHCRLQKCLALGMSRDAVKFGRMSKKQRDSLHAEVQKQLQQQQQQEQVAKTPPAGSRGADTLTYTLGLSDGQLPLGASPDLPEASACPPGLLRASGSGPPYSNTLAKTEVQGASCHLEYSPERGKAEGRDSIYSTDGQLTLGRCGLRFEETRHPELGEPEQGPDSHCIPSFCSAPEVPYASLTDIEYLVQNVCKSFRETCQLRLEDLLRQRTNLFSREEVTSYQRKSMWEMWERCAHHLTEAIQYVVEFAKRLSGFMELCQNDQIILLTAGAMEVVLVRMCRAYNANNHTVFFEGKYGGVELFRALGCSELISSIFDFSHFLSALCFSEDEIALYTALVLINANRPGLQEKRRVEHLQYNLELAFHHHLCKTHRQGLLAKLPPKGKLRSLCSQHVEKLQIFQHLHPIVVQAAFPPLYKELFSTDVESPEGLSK
Source text: NIH Molecular Libraries Probe Production Network [MLPCN] NIH Chemical Genomics Center [NCGC] MLPCN Grant: R03 DA026211-01 Assay Provider: Dan Littman, New York University Keywords: NIH Roadmap, MLPCN, MLI, MLSMR, qHTS, NCGC, qHTS, nuclear hormone receptor, retinoic acid-related orphan receptor, ROR gamma Assay Overview: The retinoic acid-related orphan receptor (ROR) gamma is a transcription factor that has a central role in the differentiation of Th17 cells, a subset of T helper cells that secrete the inflammatory cytokines IL-17, IL-17F, and IL-22. Th17 cells have been implicated in graft versus host disease, autoimmune disease and asthma. ROR gamma is induced in naive T helper cells in the presence of TGF-beta combined with IL-6, IL-21, or IL-23, and thereafter directs the expression of the Th17 lineage cytokines. To study the mechanism of action of ROR gamma, an insect cell-based assay was screened. This Drosophila Schneider cell line was stably transfected with two vectors: a gene expressing a fusion of the Gal4 DNA binding domain and ROR gamma transactivation domain under the control of the metallothionine promoter and a Photinus luciferase reporter regulated by the Gal4 binding site enhancer, UAS. […] Small molecule inhibitors of ROR gamma activity are detected by a decrease in luciferase reporter activity.
Assay Protocol Summary: For screening, 600 cells in 4 uL/well were dispensed into white solid 1536-well plates (Grenier) using a solenoid-based dispenser. Following transfer of 23 nL compound or DMSO vehicle by a pin tool, the plates were incubated 1 hr at ambient temperature, and 1 uL/well copper sulfate (700 uM final concentration) was added. The plates were centrifuged 15 s at 1000 RPM and incubated 20 hr at ambient temperature. After addition of 1.5 uL Photinus luciferase detection reagent, the plates were incubated 10 min at ambient temperature and then read by an ViewLux (Perkin Elmer) to detect luminescence. Keywords: NIH Roadmap, MLPCN, MLI, MLSMR, qHTS, NCGC, qHTS, nuclear hormone receptor, retinoic acid-related orphan receptor, ROR gamma
With `COc1cc(O)c(C(CC(=O)N2CCCC2)c2ccc3c(c2)OCO3)c(OC)c1` (stereo not given) the “activity change, negative = inhibition” value was -12.2% (inactive). In the case of `COc1ccc2nc(NNC(=O)COc3ccccc3)sc2c1`, the Potency is reported as 4.57 µM (active). With `COCC1CCCCN1C(=O)c1cc(COc2ccc3ncccc3c2)on1` (stereo not given) the Potency was 11.5 µM (active). For `COc1cc(O)c(C(CC(=O)N2CCC(Cc3ccccc3)CC2)c2ccc(OC)c(OC)c2)c(OC)c1` (stereo not given), the “activity change, negative = inhibition” value was 7.01% (inactive). For `Cc1nn(-c2cc(C)c3ccccc3n2)c2c1C1C(C2)C1(C)C` (stereo not given), the Potency was 3.63 µM (active). With `COc1cc(O)c(C(CC(=O)N2CCCC(C)C2)c2ccccc2OC)c(OC)c1` (stereo not given) the “activity change, negative = inhibition” value was 0.544% (inactive). In the case of `CC1CCCN(C(=O)CC(c2ccccc2)c2ccc(O)cc2)C1` (stereo not given), the “activity change, negative = inhibition” value is reported as 0.816% (inactive). `COc1cc(O)c(C(CC(=O)N2CCCC(C)C2)c2ccccc2)c(OC)c1` (stereo not given) was tested, and the Potency was 7.24 µM (active). `O=S(=O)(c1ccc(NC(=S)N/N=C/c2ccc(Oc3ccccc3)cc2)cc1)N1CCOCC1` was tested, and the Potency was 1.15 µM (active). `COc1cc(O)c(C(CC(=O)N2CCC[C@H](C)C2)c2ccc3c(c2)OCO3)c(OC)c1` (stereo not given in full) was tested, and the Potency was 9.11 µM (active) and 3.23 µM (active) and inactive. With `COc1cc(C)nc(-n2nc(C)cc2OC)n1` the Potency was 3.23 µM (active). `CC(C)[C@H](NC(=O)C1CCN(C(=O)[C@@H]2CCCN2C(=O)OC(C)(C)C)CC1)C(=O)NCc1ccc(F)cc1` was tested, and the Potency was 32.3 µM (active). `COc1cc(O)c(C(CC(=O)N2CCCC(CN3CCCCC3)C2)c2ccc3c(c2)OCO3)c(OC)c1` (stereo not given) was tested, and the “activity change, negative = inhibition” value was -10.8% (inactive). `Cc1cc(C)c2sc(NC(=O)c3ccc(N4C(=O)CCC4=O)cc3)nc2c1` was tested, and the Potency was 0.229 µM (active). With `COc1cc(O)c(C(CC(=O)N2CCCCC2)c2ccc3c(c2)OCO3)c(OC)c1` (stereo not given) the Potency was 20.4 µM (active). With `Cc1ccc(C)c(/C=N/n2cc(-c3ccccc3)[nH]c2=S)c1` the Potency was 0.575 µM (active). For `COc1cc(O)c(C(CC(=O)N2CC(C)CC(C)C2)c2ccc(O)cc2)c(OC)c1` (stereo not given), the Potency was 2.04 µM (active). With `Cc1ccc(C(=O)O/N=C/c2ccc(N(C)C)cc2)cc1` the Potency was 32.3 µM (active). With `Cc1cc(C)c2[nH]c(C(=O)Nc3ccc4c(c3)OCO4)cc2c1` the Potency was 0.257 µM (active). `COc1ccc(C(CC(=O)Nc2ccc(F)cc2)c2ccccc2)cc1` (stereo not given) was tested, and the “activity change, negative = inhibition” value was -71.9% (inactive). With `CN1CCN(C(=O)CCN2C(=O)/C(=C\c3ccccc3F)SC2=S)CC1` the Potency was 18.2 µM (active). `COc1cc(O)c(C(CC(=O)N2CCCC(C(=O)c3ccccc3)C2)c2ccc3c(c2)OCO3)c(OC)c1` (stereo not given) was tested, and the “activity change, negative = inhibition” value was 15% (inactive). For `COc1cc(O)c(C(CC(=O)N2CCOCC2)c2ccc(OC)c(OC)c2)c(OC)c1` (stereo not given), the “activity change, negative = inhibition” value was -16.7% (inactive). For `COc1cc(O)c(C(CC(=O)NC2CCC(C)CC2)c2ccc3c(c2)OCO3)c(OC)c1` (stereo not given), the “activity change, negative = inhibition” value was -23.7% (inactive). `CCN(CC)c1ccc(/C=N/n2c(-c3ccccc3Br)n[nH]c2=S)cc1` was tested, and the Potency was 1.62 µM (active). With `COc1cc(O)c(C(CC(=O)N2CCC(C)CC2)c2ccc(OC)c(OC)c2)c(OC)c1` (stereo not given) the “activity change, negative = inhibition” value was -29.8% (inactive). `COc1cc(O)c(C(CC(=O)N2CCCCC2)c2ccc(OC)c(OC)c2)c(OC)c1` (stereo not given) was tested, and the “activity change, negative = inhibition” value was -14.4% (inactive). With `COc1cc(O)c(C(CC(=O)N2CC(C)CC(C)C2)c2ccc(N(C)C)cc2)c(OC)c1` (stereo not given) the Potency was 2.88 µM (active). With `COc1cc(O)c(C(CC(=O)N2CCCC(C)C2)c2ccc(C(C)C)cc2)c(OC)c1` (stereo not given) the Potency was 14.4 µM (active). For `COc1cc(OC)c(C(CC(=O)N2CC(C)CC(C)C2)c2ccc3c(c2)OCO3)c(OC)c1` (stereo not given), the Potency was 4.57 µM (active). With `CN1CCN(C(=O)CCN2C(=O)/C(=C/c3ccccc3Cl)SC2=S)CC1` the Potency was 28.8 µM (active). With `COc1cc(OC)c(C(CC(=O)N2CCCC(C)C2)c2ccc3c(c2)OCO3)c(OCc2ccccc2)c1` (stereo not given) the Potency was 6.45 µM (active). For `COc1cc(O)c(C(CC(=O)N2CCCC(C)C2)c2ccc3ccccc3c2)c(OC)c1` (stereo not given), the Potency was 5.75 µM (active). In the case of `O=C(CCCN1C(=O)/C(=C/c2ccccc2Cl)SC1=S)Nc1cccnc1`, the Potency is reported as 1.82 µM (active). For `COc1cc(O)c(C(CC(=O)NCc2ccccc2)c2ccc3c(c2)OCO3)c(OC)c1` (stereo not given), the “activity change, negative = inhibition” value was 8.94% (inactive). With `CCC(=O)C1CCCN(C(=O)CC(c2ccc3c(c2)OCO3)c2c(O)cc(OC)cc2OC)C1` (stereo not given) the “activity change, negative = inhibition” value was 2.25% (inactive). In the case of `CCOc1ccc(C(CC(=O)N2CCCC(C)C2)c2c(O)cc(OC)cc2OC)cc1` (stereo not given), the Potency is reported as 4.07 µM (active). With `COc1cc(OC)c(C(c2ccccc2)C(C)(C)C(=O)N2CC(C)CC(C)C2)c(OC)c1` (stereo not given) the Potency was 5.12 µM (active). With `CC1CCCN(C(=O)CC(c2ccccc2)c2ccccc2O)C1` (stereo not given) the “activity change, negative = inhibition” value was 9.21% (inactive). In the case of `COc1ccc(C(CC(=O)N2CCCC(C)C2)c2c(O)cc(OC)cc2OC)cc1` (stereo not given), the Potency is reported as 2.29 µM (active).
